“And” between values parts separate entries of the source, which are not always exact repeats. Equal values may be shown once. Records with an inconclusive call do not appear. The source made the active and inactive calls. Unless noted, calls come from the whole dose curve; as a rule, active = well fitted curve in the direction sought with a large enough effect; inconclusive = small, poorly fitted or top-dose-only effect, or another doubt; inactive = no such curve, though single readings can be large; an effect the other way counts as inactive or inconclusive. Positions of bridges follow the written chain, without caps; N, C: chain ends. Non-standard residues stand in square brackets, D forms with d. Residues, ends and D or L forms follow the SMILES beside them. *: point of attachment. X1 = CCC(C)C(N)C1=NC(C(=O)*)CS1; dOrn = NCCC[C@@H](N)C(=O)O
Experiments:
[1] = target: Cellular tumor antigen p53 (Homo sapiens) (UniProt P04637); assay: Primary qHTS for small molecule compounds that upregulate eGFP-tagged delta133p53alpha (in N-terminal) cells. (AID 2060322); conditions: NCI-H358 eGFP-delta133p53alpha fluorescence, 24 h; activation: hits give high values; note: nearly all actives have a fitted effect of over 75% in size; note: potency is the fitted concentration of half-maximal effect;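 for activation: series mostly up to about 56 µM; 0% = DMSO vehicle and 100% = reference activator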
Outline: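 NCI-H358 cells pre-induced 24 h with 10 ng/ml doxycycline to express N-terminal eGFP-delta133p53alpha, then dosed 24 h at 37C without doxycycline; fixed, Hoechst-stained, GFP intensity by laser scanning cytometry, normalized to DMSO (0%) and 57.5 uM 5-azacytidine (100%).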

[2] = target: Aldehyde dehydrogenase, mitochondrial (Homo sapiens) (UniProt P05091); assay: qHTS for Inhibitors of the Aldehyde Dehydrogenase Family (ALDH2) Confirmatory screens (AID 2061303; active = well fitted inhibition curve with a large enough effect; title and protocol of this record describe different tests; note: nearly all actives have a fitted effect of over 45% in size; note: potency is the fitted concentration of half-maximal effect)
[3] = qHTS for Inhibitors of the Aldehyde Dehydrogenase Family (ALDH1A2, ALDH1A3, ALDH2, ALDH3A1) (AID 2061307); note: nearly all actives have a fitted effect of over 50% in size; for Potency: test system not described further here; potency is the fitted concentration of half-maximal effect
[4] = target: Retinal dehydrogenase 2 (Homo sapiens) (UniProt O94788); assay: qHTS for Inhibitors of the Aldehyde Dehydrogenase Family (ALDH1A2) Confirmation screens (AID 2061314); note: nearly all actives have a fitted effect of over 65% in size; note: potency is the fitted concentration of half-maximal effect
[5] = target: Aldehyde dehydrogenase 1A1 (Homo sapiens) (UniProt P00352); assay: qHTS for Inhibitors of the Aldehyde Dehydrogenase Family (ALDH1A1) Confirmatory screens (AID 2061316); note: nearly all actives have a fitted effect of over 65% in size; note: potency is the fitted concentration of half-maximal effect
[6] = target: Retinaldehyde dehydrogenase 3 (Homo sapiens) (UniProt P47895); assay: qHTS for Inhibitors of the Aldehyde Dehydrogenase Family (ALDH1A3) Confirmatory screens (AID 2061311); note: nearly all actives have a fitted effect of over 60% in size; note: potency is the fitted concentration of half-maximal effect
[7] = target: Retinaldehyde dehydrogenase 3 (Homo sapiens) (UniProt P47895); assay: qHTS for Inhibitors of the Aldehyde Dehydrogenase Family (ALDH1A3) Validation screen (AID 2061312); note: % is set by controls: 0 for no effect and ±100 for the full control effect; nearly all actives have a fitted effect of over 45% in size
[8] = target: Retinaldehyde dehydrogenase 3 (Homo sapiens) (UniProt P47895); assay: qHTS for Inhibitors of the Aldehyde Dehydrogenase Family (ALDH1A3) Primary screen (AID 2061315); note: potency is the fitted concentration of half-maximal effect
[9] = BET inhibitor-based combinations targeting novel dependencies in MECOM-rearranged (r) AML: SET-2 cell line (AID 2202231); conditions: SET-2 AML cells viability, CellTiter-Glo luminescence, 48 h; viability: hits give low values, series mostly up to about 46 µM;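 note: plate controls were DMSO treated cells for no effect and wells without cells for full effect; nearly all actives have a fitted effect of over 35% in size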
Outline: (§1)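 Cells were plated at 500 per well and exposed to an 11-point dose series of each drug for 48 hr. Viability was measured by CellTiter-Glo luminescence, normalized to DMSO and empty-well controls, and summarized as AUC and per-cell-line Z-AUC.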

[10] = BET inhibitor-based combinations targeting novel dependencies in MECOM-rearranged (r) AML: OCI-AML3 cell line (AID 2202232); conditions: Potency: OCI-AML3 viability;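 note: series mostly up to about 46 µM; plate controls were DMSO vehicle wells for no effect and wells without cells for full effect; nearly all actives have a fitted effect of over 35% in size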
Outline: as §1

[11] = BET inhibitor-based combinations targeting novel dependencies in MECOM-rearranged (r) AML: MV-4-11 cell line (AID 2202233);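 note: plate controls were DMSO for no effect and blank wells for full effect; nearly all actives have a fitted effect of over 45% in size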
Outline: (§2)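 Activity is given as area under the curve and as Z-AUC, mean-centred within each cell line. It comes from 11-point dose curves normalized to DMSO and empty wells. CellTiter-Glo luminescence was read after 48 hr drug exposure of 500 cells/well.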

[12] = BET inhibitor-based combinations targeting novel dependencies in MECOM-rearranged (r) AML: UCSD-AML1 cell line (AID 2202235);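 note: series mostly up to about 46 µM; plate controls were DMSO vehicle wells for no effect and blank wells for full effect; nearly all actives have a fitted effect of over 40% in size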
Outline: as §2

[13] = BET inhibitor-based combinations targeting novel dependencies in MECOM-rearranged (r) AML: AML-194 cell line (AID 2202237;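 note: plate controls were vehicle wells for no effect and wells without cells for full effect; nearly all actives have a fitted effect of over 40% in size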)
Outline: as §1

[14] = target: Aldehyde dehydrogenase, mitochondrial (Homo sapiens) (UniProt P05091); assay: qHTS for Inhibitors of the Aldehyde Dehydrogenase Family (ALDH2) Primary screen (AID 2061308);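 note: plate controls were vehicle for no effect and reference inhibitor for full effect; nearly all actives have a fitted effect of over 55% in size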
[15] = BET inhibitor-based combinations targeting novel dependencies in MECOM-rearranged (r) AML: HNT-34 cell line (AID 2202234);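 note: plate controls were vehicle wells for no effect and cell-free wells for full effect; nearly all actives have a fitted effect of over 35% in size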
Outline: as §2

[16] = BET inhibitor-based combinations targeting novel dependencies in MECOM-rearranged (r) AML: AML-191 cell line (AID 2202236;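 note: plate controls were vehicle wells for no effect and wells without cells for full effect; nearly all actives have a fitted effect of over 35% in size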)
Outline: as §1

Sequence of Cellular tumor antigen p53 (Homo sapiens) (P04637 whole entry, looked up): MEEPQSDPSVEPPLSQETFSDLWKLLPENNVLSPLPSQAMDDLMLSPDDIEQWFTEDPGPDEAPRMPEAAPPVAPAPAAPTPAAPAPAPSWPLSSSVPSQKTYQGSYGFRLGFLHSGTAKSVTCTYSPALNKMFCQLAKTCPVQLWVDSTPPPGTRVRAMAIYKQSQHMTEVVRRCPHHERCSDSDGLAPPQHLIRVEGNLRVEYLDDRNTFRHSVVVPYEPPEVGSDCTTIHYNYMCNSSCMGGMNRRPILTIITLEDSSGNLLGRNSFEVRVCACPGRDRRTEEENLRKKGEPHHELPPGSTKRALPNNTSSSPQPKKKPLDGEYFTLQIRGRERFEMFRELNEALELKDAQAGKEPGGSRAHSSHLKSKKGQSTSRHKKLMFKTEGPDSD

O=C(C1CCCCC1)N(CCN1CCN(c2ccccc2O)CC1)c1ccccn1
inactive: activation [1] -3.34% | Potency [2] | Potency [3] | Potency [4]
active: Potency [5] 11.3 µM

Cn1c(=O)c2[nH]c(-c3ccc(S(=O)(=O)O)cc3)nc2n(C)c1=O
inactive: activation [1] 1.02% | Potency [2] | Potency [3] | Potency [6] | Potency [7] | Potency [4] | Potency [5]

N[C@@H](CCNCc1ccc(Cl)cc1)C(=O)N1CCCCC1
inactive: activation [1] 1.91% | Potency [2] | Potency [3] | Potency [7] | Potency [4] | Potency [8] | Potency [5]

O=C(CN1C2=NCCN2c2ccccc21)c1ccc(-c2ccccc2)cc1
inactive: activation [1] 7.16% | Potency [7] | Potency [4] | Potency [8]
active: Potency [2] 3.57 µM | Potency [3] 3.57 µM | Potency [6] 31.6 µM

O=C(O)c1cnn(-c2nc3cc(OC(F)(F)F)c(Cl)cc3[nH]2)c1
active: Potency [3] 13.5 µM | Potency [6] 3.18 µM | Potency [8] 10 µM
inactive: activation [1] -9.67% | Potency [2] | Potency [4] | Potency [5] | viability [9] 119% | Potency [10] | Potency [11] | Potency [12] | Potency [13]

CC1(NC(=O)c2ccc(C#Cc3cccc(F)c3)cn2)COC1
inactive: activation [1] -11.9% | Potency [2] | Potency [14] | Potency [6] | Potency [7] | Potency [4] | Potency [8] | Potency [5]

COC(=O)c1ccc(O[C@@H]2O[C@H](CO)[C@@H](O)[C@H](O)[C@H]2O)c(OC)c1
inactive: activation [1] -13.4% | Potency [2] | Potency [14]
active: Potency [6] 17.5 µM

COc1ccnc(CCc2nc3ncccc3[nH]2)c1
inactive: activation [1] -5.73% | Potency [2] | Potency [3] | Potency [6] | Potency [4] | Potency [8] | Potency [5]

COc1cc(C(O)C2COC(c3ccc(OC4OC(CO)C(O)C(O)C4O)c(OC)c3)C2CO)ccc1O (stereo unspecified)
inactive: activation [1] -10.7% | Potency [2] | Potency [3] | Potency [14] | Potency [5]

COc1ccc(NC(=O)c2ccc(-c3ccc(C(=N)N)cc3C)cc2)cc1N1CCN(C)CC1
active: Potency [5] 12.7 µM
inactive: activation [1] 8.11% | Potency [2] | Potency [3] | Potency [14]

CC(=O)Nc1sc2c(c1-c1nc3ccccc3s1)CNC2
inactive: Potency [8]
active: Potency [1] 26.9 µM | Potency [2] 11.3 µM | Potency [3] 7.12 µM | Potency [5] 6.34 µM

COC(=O)N1CCN(Cc2cccc(NC(=O)Nc3ccc(C)nc3)c2F)CC1
inactive: activation [1] 4.35% and -6.68% | Potency [2] | Potency [14] | Potency [6] | Potency [7] | Potency [4] | Potency [8] | Potency [5] | viability [9] 104% | Potency [10] | Potency [15] | Potency [16] | Potency [13]

Cc1cc2ncc(C(=O)NCC(C)(C)NCC(=O)N3CCC[C@H]3C#N)cn2n1
inactive: activation [1] -6.33% | Potency [2] | Potency [3] | Potency [6] | Potency [4]

CCC(C)C(N)C1=NC(C(=O)N[C@@H](CC(C)C)C(=O)N[C@H](CCC(=O)O)C(=O)N[C@H](C(=O)N[C@H]2CCCCNC(=O)[C@H](CC(N)=O)NC(=O)[C@@H](CC(=O)O)NC(=O)[C@H](Cc3cnc[nH]3)NC(=O)[C@@H](Cc3ccccc3)NC(=O)[C@H]([C@@H](C)CC)NC(=O)[C@@H](CCCN)NC2=O)[C@@H](C)CC)CS1 (stereo partly specified) (X1-L[dE]IK[dOrn]I[dF]H[dD]N; lactam 4-C)
active: Potency [2] 12.7 µM | Potency [4] 11.3 µM | Potency [5] 4 µM
inactive: activation [1] -3.34% and -0.955% | Potency [14] | Potency [6] | Potency [7] | Potency [8] | viability [9] 117% | Potency [10] | Potency [11] | Potency [15] | Potency [12] | Potency [16] | Potency [13]

CO/N=C(/C(=O)N[C@@H]1C(=O)N2C(C(=O)O)=C(Cn3ccc(=N)n3CCO)CS[C@H]12)c1csc(N)n1
inactive: activation [1] 2.39% | Potency [2] | Potency [3] | Potency [7] | Potency [4] | Potency [8]

Cc1ccccc1C#Cc1ccc(CCC(=O)O)cc1
inactive: activation [1] 4.3% | Potency [2] | Potency [14] | Potency [7] | Potency [4] | Potency [5]
active: Potency [6] 10.1 µM

CC(=O)NC(C)c1cnc(-c2cnc(Oc3ccc(OC(C)C)cc3)s2)s1 (stereo unspecified)
inactive: activation [1] -20% | Potency [2] | Potency [14] | Potency [6] | Potency [7] | Potency [4] | Potency [8]

O=C1CC(c2ccc([N+](=O)[O-])cc2)=NN1c1ccccc1
inactive: activation [1] -8.93% | Potency [2] | Potency [3] | Potency [5]
active: Potency [6] 11.3 µM

Cn1cnc(-c2nccc3c(=O)[nH]c(OCCCC(F)(F)F)nc23)c1
inactive: activation [1] -13.4% | Potency [2] | Potency [3] | Potency [4] | Potency [8] | Potency [5]

CN(C)c1ccc2c(c1)OC(N)=C(C#N)C2c1cccc(C(F)(F)F)c1 (stereo unspecified)
inactive: Potency [2] | Potency [3] | Potency [5]
active: Potency [1] 0.953 µM

COCCN(C(=O)c1cc(OC)c(OC)c(OC)c1)c1nc(-c2ccccc2)cs1
inactive: activation [1] 19.1% | Potency [2] | Potency [3] | Potency [6] | Potency [4] | Potency [5]
